# Data: ChEMBL document CHEMBL3988442, “University of Dundee, Small-Polar-MMV Screening Library” (2021)
# For some assays here: Entries with a potency or affinity are not part of this list.
# Experiments:
# Design in all cases: scale not given: direction of the effect not stated beside the values
# [1] = target: Protein translocase subunit SecA (Escherichia coli (strain K12)) (UniProt P10408); test: Assay to Identify E. coli SecA ATPase Inhibitors; type: functional; settings: 30 µM
# [2] = target: T1, Ubiquitin-activating enzyme e1, putative (Leishmania donovani (strain BPK282A1)) (UniProt E9BSI1); test: Leishmania donovani Ubiquitin Activating Enzyme (LdE1); type: functional; settings: 30 µM
# T1 sequence (whole entry): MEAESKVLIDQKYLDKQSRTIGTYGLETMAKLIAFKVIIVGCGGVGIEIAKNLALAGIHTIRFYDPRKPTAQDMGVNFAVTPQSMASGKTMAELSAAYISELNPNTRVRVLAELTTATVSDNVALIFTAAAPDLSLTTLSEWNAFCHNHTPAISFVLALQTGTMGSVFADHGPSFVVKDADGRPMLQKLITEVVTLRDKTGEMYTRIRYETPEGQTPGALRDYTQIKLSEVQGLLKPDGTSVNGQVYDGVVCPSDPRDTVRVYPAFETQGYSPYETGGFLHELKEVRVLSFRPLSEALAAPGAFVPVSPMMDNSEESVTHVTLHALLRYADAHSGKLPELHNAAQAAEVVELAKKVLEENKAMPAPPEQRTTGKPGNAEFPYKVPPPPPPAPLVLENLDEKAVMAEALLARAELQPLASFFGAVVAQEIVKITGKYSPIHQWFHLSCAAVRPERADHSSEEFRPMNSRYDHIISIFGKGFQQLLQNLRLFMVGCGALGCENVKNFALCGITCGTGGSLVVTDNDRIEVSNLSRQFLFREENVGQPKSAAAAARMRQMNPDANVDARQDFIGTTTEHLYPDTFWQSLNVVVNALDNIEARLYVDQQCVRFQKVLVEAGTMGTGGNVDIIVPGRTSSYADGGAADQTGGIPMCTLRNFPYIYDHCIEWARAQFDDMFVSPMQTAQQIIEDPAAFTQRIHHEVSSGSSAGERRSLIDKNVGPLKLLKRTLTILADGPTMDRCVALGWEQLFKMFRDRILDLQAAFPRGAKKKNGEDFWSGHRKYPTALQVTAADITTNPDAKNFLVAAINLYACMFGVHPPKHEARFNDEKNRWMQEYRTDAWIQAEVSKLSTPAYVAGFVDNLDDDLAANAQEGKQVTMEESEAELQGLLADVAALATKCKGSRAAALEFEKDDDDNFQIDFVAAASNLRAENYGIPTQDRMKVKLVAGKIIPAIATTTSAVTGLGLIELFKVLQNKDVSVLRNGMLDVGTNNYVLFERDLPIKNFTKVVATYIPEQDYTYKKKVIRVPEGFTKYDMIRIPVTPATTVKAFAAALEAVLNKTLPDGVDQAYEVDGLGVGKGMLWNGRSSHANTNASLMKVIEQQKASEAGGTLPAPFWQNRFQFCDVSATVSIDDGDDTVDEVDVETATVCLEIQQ
# [3] = target: AMP-activated protein kinase, AMPK (Homo sapiens) (UniProt P54646+O43741+P54619+Q9UGJ0+Q9Y478+Q13131+Q9UGI9); test: AMP-dependent Kinase enzyme assay. An in vitro enzyme assay that detects ADP turnover that is directly proportional to AMPK activity. This uses naive AMPK that is activated during the assay with MK-8722; type: functional; settings: 30 µM
# [4] = target: Sialic acid-binding Ig-like lectin 9 (Homo sapiens) (UniProt Q9Y336); test: Hs-Siglec9 ALPHAscreen SOP 20170721; settings: 10 µM
# Sequence of Sialic acid-binding Ig-like lectin 9 (Homo sapiens) (Q9Y336 whole entry): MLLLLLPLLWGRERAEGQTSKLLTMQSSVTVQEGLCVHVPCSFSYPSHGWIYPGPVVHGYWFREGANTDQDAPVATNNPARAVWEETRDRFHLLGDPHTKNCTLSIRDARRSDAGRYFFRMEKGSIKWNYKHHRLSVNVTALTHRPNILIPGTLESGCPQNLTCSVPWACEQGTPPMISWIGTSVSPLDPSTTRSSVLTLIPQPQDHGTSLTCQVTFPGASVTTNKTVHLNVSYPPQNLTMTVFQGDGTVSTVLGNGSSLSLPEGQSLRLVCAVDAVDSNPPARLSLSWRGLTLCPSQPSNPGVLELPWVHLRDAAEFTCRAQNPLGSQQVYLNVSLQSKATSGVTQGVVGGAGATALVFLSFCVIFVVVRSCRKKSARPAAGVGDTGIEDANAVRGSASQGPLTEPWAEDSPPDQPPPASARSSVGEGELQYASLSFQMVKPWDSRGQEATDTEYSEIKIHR
# Trypanosoma cruzi = test: Trypanosoma cruzi phosphomannomutase and mannose-1-phosphate guanylyltransferase assay; type: functional; settings: 10 µM
# [5] = target: T2, Arginase-2, mitochondrial (Homo sapiens) (UniProt P78540); test: in vitro enzyme assay to detect the production of urea directly proportional to the activity of Arginase II; type: functional; settings: 33.3 µM; also: in the data most compounds retested in dose-response had high values
# T2 sequence (whole entry): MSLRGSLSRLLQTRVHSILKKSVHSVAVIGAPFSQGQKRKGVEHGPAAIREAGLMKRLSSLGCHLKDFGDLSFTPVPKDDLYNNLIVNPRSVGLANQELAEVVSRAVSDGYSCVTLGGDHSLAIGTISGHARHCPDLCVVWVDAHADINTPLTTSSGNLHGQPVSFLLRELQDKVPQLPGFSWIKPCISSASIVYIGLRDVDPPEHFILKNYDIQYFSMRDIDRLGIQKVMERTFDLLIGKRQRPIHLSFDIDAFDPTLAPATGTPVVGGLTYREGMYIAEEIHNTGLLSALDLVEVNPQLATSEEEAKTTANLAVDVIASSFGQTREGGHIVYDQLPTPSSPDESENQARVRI
# [6] = target: T3, Proteasome subunit beta (Trypanosoma cruzi) (UniProt O96673); test: Trypanosoma cruzi proteasome chymotrypsin-like activity (TcProtChymo) assay.; also: in the data most compounds retested in dose-response had high values; type: functional; settings: 9.37 µM
# T3 sequence (whole entry): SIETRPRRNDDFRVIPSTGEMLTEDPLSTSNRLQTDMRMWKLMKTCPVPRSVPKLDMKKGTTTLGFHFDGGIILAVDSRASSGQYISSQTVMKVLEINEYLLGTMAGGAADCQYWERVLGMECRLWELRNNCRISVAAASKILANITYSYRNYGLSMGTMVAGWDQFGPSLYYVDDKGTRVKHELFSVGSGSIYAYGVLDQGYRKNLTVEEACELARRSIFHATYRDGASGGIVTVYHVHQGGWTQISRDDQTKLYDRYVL
# Homo sapiens = species on record: Homo sapiens; test: To identify inhibition of the IFN signalling (Jak-Stat) pathway via expression of an eGFP reporter gene under the control of an IFN-stimulated response element (ISRE) containing MxA promoter.; type: functional; settings: 30 µM
# [7] = target: T4, Tyrosyl-tRNA synthetase, putative (Trypanosoma cruzi (strain CL Brener)) (UniProt Q4DSP6); test: Trypanosoma cruzi tyrosyl tRNA synthetase (TcYRS) _High Tyrosine SOP; type: functional; settings: 30 µM; also: in the data most compounds retested in dose-response had high values
# T4 sequence (whole entry): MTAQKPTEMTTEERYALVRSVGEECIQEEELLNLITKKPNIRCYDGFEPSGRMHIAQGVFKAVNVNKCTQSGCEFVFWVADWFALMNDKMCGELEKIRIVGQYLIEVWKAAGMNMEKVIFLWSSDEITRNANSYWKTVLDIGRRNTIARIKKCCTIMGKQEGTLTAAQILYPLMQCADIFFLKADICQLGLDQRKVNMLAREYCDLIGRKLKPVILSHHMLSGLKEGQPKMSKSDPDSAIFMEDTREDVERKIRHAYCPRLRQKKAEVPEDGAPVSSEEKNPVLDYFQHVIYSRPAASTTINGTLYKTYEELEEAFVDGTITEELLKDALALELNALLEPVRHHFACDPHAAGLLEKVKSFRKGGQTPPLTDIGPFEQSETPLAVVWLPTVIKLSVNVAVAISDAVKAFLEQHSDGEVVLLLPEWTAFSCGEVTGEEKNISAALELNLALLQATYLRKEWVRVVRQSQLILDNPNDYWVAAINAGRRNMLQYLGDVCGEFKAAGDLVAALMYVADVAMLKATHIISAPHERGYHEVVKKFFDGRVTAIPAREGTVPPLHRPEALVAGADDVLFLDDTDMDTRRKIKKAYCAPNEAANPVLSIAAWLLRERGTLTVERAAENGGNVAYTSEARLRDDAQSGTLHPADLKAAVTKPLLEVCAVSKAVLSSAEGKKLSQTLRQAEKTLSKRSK
# [8] = target: T4, Tyrosyl-tRNA synthetase, putative (Trypanosoma cruzi (strain CL Brener)); test: Trypanosoma cruzi tyrosyl tRNA synthetase (TcYRS) SOP; type: functional; settings: 30 µM
# [9] = target: Chromo domain-containing protein 1 (Saccharomyces cerevisiae (strain ATCC 204508 / S288c) (Baker's yeast)) (UniProt P32657); test: ScCHD-1 Enzyme Inhibition Assay; type: functional; settings: 30 µM; also: in the data most compounds retested in dose-response had high values
# Sequence of Chromo domain-containing protein 1 (Saccharomyces cerevisiae (strain ATCC 204508 / S288c) (Baker's yeast)) (P32657 whole entry, the tested form may be a part): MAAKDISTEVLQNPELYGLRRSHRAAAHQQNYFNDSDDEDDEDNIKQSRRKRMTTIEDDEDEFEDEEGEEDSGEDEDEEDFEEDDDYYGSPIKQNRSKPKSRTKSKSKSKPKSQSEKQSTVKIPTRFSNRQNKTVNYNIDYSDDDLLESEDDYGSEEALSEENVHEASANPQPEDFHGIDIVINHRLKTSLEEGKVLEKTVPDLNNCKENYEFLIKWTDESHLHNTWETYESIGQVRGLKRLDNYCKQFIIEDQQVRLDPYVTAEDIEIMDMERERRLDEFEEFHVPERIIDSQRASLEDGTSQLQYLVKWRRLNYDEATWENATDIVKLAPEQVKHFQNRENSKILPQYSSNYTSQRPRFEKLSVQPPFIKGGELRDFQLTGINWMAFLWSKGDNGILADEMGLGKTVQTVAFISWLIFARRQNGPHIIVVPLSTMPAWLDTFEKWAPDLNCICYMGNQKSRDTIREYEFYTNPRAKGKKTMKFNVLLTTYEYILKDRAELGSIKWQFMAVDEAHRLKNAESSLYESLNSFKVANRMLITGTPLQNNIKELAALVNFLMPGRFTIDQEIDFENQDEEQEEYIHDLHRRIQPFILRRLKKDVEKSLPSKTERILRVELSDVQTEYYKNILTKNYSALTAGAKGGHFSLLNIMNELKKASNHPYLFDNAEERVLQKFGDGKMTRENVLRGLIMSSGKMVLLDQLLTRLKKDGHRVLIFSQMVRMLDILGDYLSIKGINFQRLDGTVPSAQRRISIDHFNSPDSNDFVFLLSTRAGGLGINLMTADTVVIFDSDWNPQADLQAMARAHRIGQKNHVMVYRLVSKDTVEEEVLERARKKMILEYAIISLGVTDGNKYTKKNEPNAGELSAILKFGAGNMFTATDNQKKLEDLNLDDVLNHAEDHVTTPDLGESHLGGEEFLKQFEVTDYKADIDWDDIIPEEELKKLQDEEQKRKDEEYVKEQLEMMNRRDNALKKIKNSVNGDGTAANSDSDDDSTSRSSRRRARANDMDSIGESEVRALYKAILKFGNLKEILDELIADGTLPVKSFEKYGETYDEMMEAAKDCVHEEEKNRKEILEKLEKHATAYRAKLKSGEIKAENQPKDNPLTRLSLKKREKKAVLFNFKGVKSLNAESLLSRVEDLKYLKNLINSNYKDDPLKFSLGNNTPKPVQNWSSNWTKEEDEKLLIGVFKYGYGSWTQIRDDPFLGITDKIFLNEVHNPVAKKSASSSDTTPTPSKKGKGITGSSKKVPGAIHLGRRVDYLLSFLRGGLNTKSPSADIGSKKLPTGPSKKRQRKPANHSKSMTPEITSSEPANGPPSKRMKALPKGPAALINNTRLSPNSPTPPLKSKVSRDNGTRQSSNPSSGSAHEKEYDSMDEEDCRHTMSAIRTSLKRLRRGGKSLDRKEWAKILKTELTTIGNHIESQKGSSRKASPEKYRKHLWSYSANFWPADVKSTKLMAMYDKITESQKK
# Sequence of Protein translocase subunit SecA (Escherichia coli (strain K12)) (P10408 whole entry): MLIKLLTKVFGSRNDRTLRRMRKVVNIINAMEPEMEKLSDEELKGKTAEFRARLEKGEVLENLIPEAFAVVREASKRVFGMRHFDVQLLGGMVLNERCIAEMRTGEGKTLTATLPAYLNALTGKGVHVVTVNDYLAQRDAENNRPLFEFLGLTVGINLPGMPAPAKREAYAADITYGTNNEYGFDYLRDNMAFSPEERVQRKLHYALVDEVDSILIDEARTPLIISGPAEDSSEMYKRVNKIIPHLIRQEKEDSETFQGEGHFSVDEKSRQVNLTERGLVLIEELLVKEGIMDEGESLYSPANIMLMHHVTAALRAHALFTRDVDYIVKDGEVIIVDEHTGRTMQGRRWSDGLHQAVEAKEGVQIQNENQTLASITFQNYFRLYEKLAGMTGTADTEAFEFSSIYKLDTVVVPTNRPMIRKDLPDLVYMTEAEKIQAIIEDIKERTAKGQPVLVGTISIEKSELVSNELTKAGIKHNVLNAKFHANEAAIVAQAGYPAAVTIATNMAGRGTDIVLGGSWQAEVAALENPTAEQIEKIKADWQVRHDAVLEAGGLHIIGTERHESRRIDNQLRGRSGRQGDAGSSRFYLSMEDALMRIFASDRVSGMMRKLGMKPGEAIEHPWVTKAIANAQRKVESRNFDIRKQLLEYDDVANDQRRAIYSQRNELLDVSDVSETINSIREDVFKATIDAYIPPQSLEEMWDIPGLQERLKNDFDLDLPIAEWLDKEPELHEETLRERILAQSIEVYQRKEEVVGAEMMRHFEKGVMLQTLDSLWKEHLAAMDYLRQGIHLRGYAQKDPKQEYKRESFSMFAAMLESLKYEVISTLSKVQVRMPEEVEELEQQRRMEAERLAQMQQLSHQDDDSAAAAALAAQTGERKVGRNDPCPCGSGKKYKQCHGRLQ
SMILES,Percent Effect [1] [%],Percent Effect [2] [%],Percent Effect [3] [%],Percent Effect [4] [%],Percent Effect (Trypanosoma cruzi) [%],Percent Effect [5] [%],Percent Effect [6] [%],Percent Effect (Homo sapiens) [%],Percent Effect [7] [%],Percent Effect [8] [%],Percent Effect [9] [%]
Fc1cccc(N2CCCC3(CN(Cc4ccncc4)CCO3)C2)c1 (stereo not given),-2.7,5.33,13.4,2.73,-6.5,6.29,8.02,29.6,6.38,11.5,-3.18
COCCCC1(CO)CCCN(CCS(C)(=O)=O)C1 (stereo not given),-1.54,0,3.61,-1.71,0,1.36,2.13,-0.331,2.15,5,2.4
CS(=O)(=O)N1CC[C@H]2O[C@H](C(=O)NCCc3ccncc3)CC[C@H]21,-7.37,0,5.86,-3.48,-2.51,-57.5,-1.03,15,2.08,-15,3.45
Cc1ccc(CN2CC[C@H]3OCC[C@@H](c4nc(C)no4)[C@H]3C2)cc1,-4.22,5.41,2.69,-2.48,7.14,-4.14,15.3,-21.7,0,10.3,0.212
CN1CC(=O)N(c2cccnc2)CC12CCN(C(=O)c1cccnc1)C2 (stereo not given),1.61,10.7,11,-7.78,-3.09,-53.9,14.5,2.71,6.25,10,-5.77
Cc1cnn(CC2CCCN2CCCc2nc3ccccc3o2)c1 (stereo not given),-6.63,13.5,-13.1,10.9,4.18,-4.99,6.82,4.32,6.93,18.3,-7.36
Cc1nn(C)c(N2CCOCC2)c1CNC(c1cccs1)C(C)C (stereo not given),-2.38,21.1,-9.37,-0.827,1.59,1.8,12.6,-16.1,10.3,28.4,-6.09
COc1ccc(CN2CCCC(Cn3nc(C)nc3C)C2)cc1F (stereo not given),-2.67,-3.8,7.97,-1.91,5.64,-1.94,0,5.94,-2.08,2.53,4.68
Cc1nnc([C@@H]2CC[C@@H]3[C@@H](CCN3S(=O)(=O)c3cccnc3)O2)o1,-6.5,10.8,7.11,-2.36,-1.07,6.05,15.7,-6.25,15.1,12.8,-1.2
CC(C(=O)NCc1ccnc(N2CCN(C)CC2)c1)n1cccn1 (stereo not given),-0.897,0,-0.213,6.59,7.14,3.06,-4.18,1.68,0.49,7.32,-5.23
